Each structure is given as a SMILES string.

The test system of the experiment is Plasmodium falciparum. The experiment can be described thus: GSK_TCMDC: Inhibition of Plasmodium falciparum 3D7 in whole red blood cells, using parasite LDH activity as an index of growth. Test compounds present at 2uM. It counts as functional.
As to `CCN(CC)Cc1cccc(-c2cc3c(-c4ccc(C(=O)O)c(C(C)C)c4)ccnc3[nH]2)c1OC.O=C(O)C(F)(F)F`, the Inhibition turned out to be 99%.

The molecule `CC(C)OC(=O)c1ccccc1S(N)(=O)=O` came in with an Inhibition of 97%. The same measure for `CN(C)Cc1c(O)ccc2[nH]c(-c3ccc(OC(F)(F)F)cc3)nc12`: 100%; for `COc1cccc([C@@H](CC(=O)Nc2cc(C(F)(F)F)ccc2OC)Nc2ccc(C#N)c3ccccc23)c1`: 96%; for `CN(C)Cc1ccc(-c2cccc(NC(=O)c3cccc(Cl)c3)c2)cc1.O=C(O)C(F)(F)F`: 96%. The same measure for `O=C(Nc1cccc(CN2CCCN(CC3CCCCC3)CC2)c1)c1ccc(Cl)c(Cl)c1.O=C(O)C(F)(F)F`: 91%; for `Nc1nccc2ccc(Oc3ccncc3)cc12`: 91%; for `O=c1cc(NCCCNCc2cc(C(F)(F)F)ccc2F)[nH]c2ccccc12`: 94%. As for `CCN1CCN(c2cc(C)c3cc(NC(=O)c4ccc([N+](=O)[O-])c(C)c4)ccc3n2)CC1`, the Inhibition was determined as 92%. The same measure for `COc1cccc(C(=O)NCCOc2ccccc2)c1Oc1ccccc1`: 98%; for `COc1ccc2nccc([C@@H](O)CN3CCC(NCc4nc5ccccc5[nH]4)CC3)c2c1.O=C(O)C(=O)O`: 92%; for `COc1ccc(-c2nc(NC(=O)CS(=O)(=O)c3ccc(C)cc3)sc2C)cc1`: 100%.

Take `O=C(O)C(F)(F)F.O=c1cc(N2CCCNCC2)c(Cl)nn1Cc1ccc(NS(=O)(=O)c2ccc(Oc3ccccc3)cc2)cc1`: the Inhibition is reported as 98%. In turn, `Cc1ccc(O)cc1Nc1ccnc2ccc(-c3cccc(CN(C)C)c3)cc12` registered an Inhibition of 100%.

In turn, `NC1CCN(Cc2cccc(-c3ccc(-c4nc5ccccc5[nH]4)cc3)c2)C1.O=C(O)C(F)(F)F` (stereo not given) had an Inhibition of 100%. The same measure for `Cc1ccc(C)c(NC(=O)Nc2ccc(Nc3nc(C)cc(N4CCOCC4)n3)cc2)c1`: 98%; for `C=CCN1C(=O)C(=Cc2cc(Br)ccc2O)SC1=Nc1ccccc1`: 96%. The same measure for `Cc1cc(CN2CCC(N3CC(c4ccccc4)(c4ccccc4)OCC3=O)C2)ccc1O.O=C(O)C(F)(F)F` (stereo not given): 89%. The same measure for `CN1CCC(Oc2ccc(CN3CC[C@H](NC(=O)c4cc(F)cc(F)c4)C3)c3ccccc23)C1.O=C(O)C(F)(F)F` (stereo not given in full): 98%. `COc1cccc(-c2csc(C(=O)NCC3CCN(Cc4ccc(C(C)(C)C)cc4)C3)c2)c1.O=C(O)C(F)(F)F` (stereo not given): the Inhibition was 95%.

Take `Cc1ccc(NC(=O)c2cc(Br)cc(N3CCC(N(C)C)CC3)c2)cc1F.O=C(O)C(F)(F)F`: the Inhibition came out at 100%.

In the case of `Cc1ccc2c(c1)C1(CC(=O)N(CCc3scnc3C)C1=O)C(=O)N2Cc1ccccc1` (stereo not given), the Inhibition was 83%. The same measure for `CC(C)CC1c2[nH]c3ccccc3c2CCN1C(=O)CCc1ccccc1` (stereo not given): 92%. The same measure for `O=C(Nc1ccc(C(=O)OCC2CCCCC2)cc1)N[C@@H](Cc1ccc(O)cc1)C(=O)NC1CCN(Cc2ccc(O)cc2)C1.O=C(O)C(F)(F)F` (stereo not given in full): 91%; for `Cc1ccc(NC(=O)c2ccc(Cl)cc2)cc1-c1ccc(C(=O)Nc2ccncc2)cc1`: 98%; for `Cc1cc(OCCCN2CCC(NS(=O)(=O)c3cccc(Br)c3)C2)c2ccccc2n1` (stereo not given): 86%.

`Cl.O=c1n(CC2CCCCC2)c2cc(Cl)cc(OCCNc3ccncc3)c2n1CC1CCCCC1` registered an Inhibition of 100%. With `CC(Cc1ccc(C(=O)OC(c2ccccc2)c2ccccc2)cc1)NCC(O)c1ccccc1.Cl` (stereo not given) the figure was 100%; with `Cl.Cn1ncc2c3c(CCN4CCC(NCc5cc6c(cn5)OCC6)CC4)c(Cl)cnc3ccc21`, 94%; with `COc1ccc(Cc2nc(/N=C(\N)Nc3ccccc3)ccc2OC)cc1`, 93%. The same measure for `O=C(Nc1ccc(-c2nc3ccc(NC(=O)c4ccc(Br)cc4)cc3[nH]2)cc1)c1ccc(Br)cc1`: 98%. The same measure for `CCCCCCCOc1ccc(NC(=O)Nc2ccc(Cn3ncc(N4CCCNCC4)c(Cl)c3=O)cc2)cc1.O=C(O)C(F)(F)F`: 87%; for `COc1cc(Nc2nccc(N3CCC(NS(=O)(=O)c4ccc(NC(C)=O)cc4)CC3)n2)cc(OC)c1OC`: 91%.

Consider `O=C(c1ccccc1[N+](=O)[O-])N(Cc1ccccc1)c1ccccn1`, for which the Inhibition is reported as 91%.

In turn, `O=C(Nc1ccccc1-c1ccccc1)C1CCCN1C(=O)Nc1ccc(Cl)cc1` (stereo not given) showed an Inhibition of 96%. With `CC1(C)CN(CCC2CCC(NC(=O)/C=C/c3ccc(F)cc3F)CC2)Cc2ccc(C#N)cc21.Cl` (stereo not given) the figure was 88%; with `Cc1ccc(-n2nc3ccc(NC(=O)c4ccc([N+](=O)[O-])o4)cc3n2)cc1C`, 94%; with `O=C(NCCc1ccc(Cl)c(Cl)c1)[C@@H]1CCCN1C(=O)c1ccc(O)c(-c2ccc(Cl)c(Cl)c2)c1`, 99%. With `COc1cc2c(cc1OC)C(C(=O)Nc1cc(OC)c(OC)c(OC)c1)C(c1ccc(SC)cc1)N(C)C2=O` (stereo not given) the figure was 97%; with `COc1ccc(S(=O)(=O)N(c2cc(Br)cc3c2OCC3)S(=O)(=O)c2ccc(OC)c(N3CCN(C)CC3)c2)cc1N1CCN(C)CC1`, 81%.

For orientation: Inhibition means the share of the control response that was lost under treatment. Read a high Inhibition as a response far below the control.

The values above are taken from ChEMBL document CHEMBL1157539, “Thousands of chemical starting points for antimalarial lead identification” (Nature, 2010).
